# Pf growth 96h = Primary qHTS for delayed death inhibitors of the malarial parasite plastid, 96 hour incubation | P. falciparum luciferase reporter growth, 96 h | Potency, µM (series often up to 28.7 µM), without a hit: at the highest dose activity change, negative = inhibition, usual class: inhibitors | 320,000 tested, 6.9% active; further: potency means the concentration at half of the fitted maximal effect; on the % scale 0 is the no-effect control and ±100 the full control effect
#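 P. falciparum expressing integrated firefly luciferase, in erythrocytes at 2% hematocrit, 0.05% parasitemia, incubated with compounds 96 h at 37 C, 5% CO2. Growth inhibition read as loss of luminescence; two-generation exposure targets delayed-death apicoplast inhibitors.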
# HCMV antiviral = qHTS Assay for inhibitors of the human cytomegalovirus (HCMV); 410,000 tested, 4.5% active; HFF cells, HCMV-luciferase reporter, 72 h; active compounds read low; AID 1259415, 2018; activity change, negative = inhibition, % at 57.5 µM; in the data active means activity change below about -60%; inconclusive means no clear call, values can overlap the other calls; inactive means above about -39%; further: on the % scale 0 is the no-effect control and ±100 the full control effect
#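 Luciferase read-out from HCMV-luciferase-infected HFFs (MOI 1 PFU/cell) 72 h post infection at 37C; compounds added after 16 h cell attachment; activity normalized between buffer-only basal and Salinomycin (10uM) inhibitor controls.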
# Shiga toxin inh = A qHTS for Small Molecule Inhibitors of Shiga Toxin; Vero cells, Shiga toxin protein synthesis inhibition reporter; inhibition, % at 38.7 µM; 290,000 tested, 9.2% active; AID 2315, 2010; in the data active means inhibition mostly above about 28%, no sharp cut-off; inactive means mostly below about 43%; further: 0% is about no effect
# Pf growth 48h = Primary qHTS for delayed death inhibitors of the malarial parasite plastid, 48 hour incubation | P. falciparum luciferase growth in erythrocytes, 48 h | Potency, µM (highest dose often 28.7 µM), for inactives: at the top dose activity change, negative = inhibition, hits mostly inhibitors | 310,000 tested, 5.9% active | AID 504832, 2011; further: potency means the concentration at half of the fitted maximal effect; on the % scale 0 is the no-effect control and ±100 the full control effect
#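 Luciferase-expressing parasites in RBCs, 2% Hct / 0.1% parasitemia final; RPMI 1640 + 0.5% Albumax; 37 C, 5% CO2, one generation; luminescence read-out, lower signal = inhibition.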
# Cycloheximide cs = Cycloheximide Counterscreen for Small Molecule Inhibitors of Shiga Toxin; 300,000 tested, 12% active; cell reporter, cycloheximide protein synthesis inhibition counterscreen; max response, %; in the data active means max response mostly above about 13%, no sharp cut-off; inactive means mostly below about 14%; further: read at 38.3 µM for the half of the compounds with a filed dose; 0% is about no effect
# An asterisk follows results filed as active; i = inactive; ? = inconclusive; nt = no result given; + = active, no number. Sampled rows, rich in hits. Any-hit rate of the full collection: about 20%. Unless noted, the call rests on the fitted dose curve; in most records, active means well fitted inhibition curve with a large enough effect; inconclusive means small, poorly fitted or top-dose-only effect, or another doubt; inactive means no such curve, though single readings can be large or run the other way.
SMILES,Pf growth 96h,HCMV antiviral,Shiga toxin inh,Pf growth 48h,Cycloheximide cs
FC(F)(F)c1cccc(OCCN2CCN(Cc3ccccc3)CC2)c1,10.4µM*,3.3,-17.1,11.9%,-4.3
CCOc1ccc(-c2nnc(SCC(=O)N(CC)c3cccc(C)c3)o2)cc1,nt,0.5,nt,nt,nt
CC1Cc2ccccc2N1C(=O)CN1CCN(S(=O)(=O)c2cccs2)CC1 (stereo not given),?,-9.2,nt,?,nt
CCOC(=O)C1=C(C)N=C2c3ccccc3C(=O)C2C1c1ccc(Cl)cc1 (stereo not given),10.4µM*,-80.0*,-11.7,10.4µM*,-1.0
COc1cccc(O)c1CN1CCC(C(=O)Nc2ccc(-c3cccc(C)c3)cc2)CC1,4.15µM*,-30.8,21.6,4.15µM*,0.8
CCOc1ccccc1CNC(=O)CCCN1C(=O)CCn2nc(-c3cccn3C)cc21,nt,-10.4,nt,nt,nt
COC(=O)c1c(NC(=O)CCCC(=O)O)sc2c1CCC2,nt,19.3,-6.5,?,-2.8
COc1ccc(-c2cc3c(=O)n(CC(=O)NCc4cccnc4)ncn3n2)cc1,14.7µM*,197.2,37.1*,198.3%,27.5*
CCCc1nnc2c(N(C)S(=O)(=O)c3ccc(C)cc3)nc3ccccc3n12,13.1µM*,-69.4*,-6.5,?,0.7
CCC(=O)c1ccc2c(c1)N(CCCN1CCN(CCO)CC1)c1ccccc1S2,4.78µM*,nt,nt,2.69µM*,nt
CCn1c2ccccc2c2cc(/C=N/NC(=O)c3ccc(O)cc3)ccc21,12.8%,-38.0,+,?,25.6*
Cc1ccc(S(=O)(=O)Nc2cc(C(C)C)c(O)cc2C)cc1,?,?,-14.9,?,-0.8
CCCOc1ccc(-c2nnn(CC(=O)c3ccc4c(c3)OCCO4)n2)cc1,7.38µM*,-28.1,-2.7,?,-2.1
Cc1ccc(NC(=O)CSc2nnnn2C2CCCC2)cc1S(=O)(=O)N1CCOCC1,8.28µM*,?,nt,?,nt
CC(=O)c1ccc(NC(=O)c2cc3ccccc3o2)cc1,36.1%,138.4,nt,107.6%,35.1*
COc1ccc(OC)c(NC(=O)N2CC3CCCN3c3ccccc32)c1 (stereo not given),nt,-2.0,nt,nt,nt
CCOc1ccccc1NC(=O)C(NCC1(N2CCCCC2)CCCCC1)c1ccccc1 (stereo not given),3.7µM*,-10.0,-5.5,?,-2.3
CCOc1cc(NC(=O)c2cccs2)c(OCC)cc1NC(=O)c1ccco1,?,31.0,-15.9,-3.6%,1.1
CN1CCN(c2ccccc2NC(=O)c2cccc([N+](=O)[O-])c2)CC1,43.3%,10.1,19.0,-19.1%,0.4
Clc1ccc(CNC2CCN(Cc3ccccc3)CC2)cc1,?,-2.0,nt,4.15µM*,0.9
O=C(c1ccco1)N1CCCC(c2nc(-c3ccc(S(=O)(=O)NCc4ccccc4)cc3)no2)C1 (stereo not given),44.1%,-87.8*,+,?,9.9
CC(=O)c1cc2ccc(O)cc2oc1=O,40.9%,-33.4,-7.8,5.2%,-2.6
COc1cccc(Nc2nc(N)nc(C(F)(F)F)n2)c1,55.3%,38.4,59.1,62.3%,16.2
C/C(=N\Nc1ccc(Cl)c(C(=O)O)c1)c1ccc2c(c1)OCO2,29.2%,-15.7,+,181.0%,88.4*
COCCNc1nnc(SCC(=O)Nc2sc3c(c2C(=O)c2ccccc2)CCCC3)s1,9.28µM*,-85.7*,-5.7,?,-1.4
SMILES,Pf growth 96h,HCMV antiviral,Shiga toxin inh,Pf growth 48h,Cycloheximide cs
COc1ccc(C(=O)Nc2cccc(C(=O)O)c2)cc1S(=O)(=O)N1CCCC1,1.2%,47.9,-8.9,118.9%,-3.2
c1ccc(-c2ncc3ccccn23)cc1,?,38.6,59.5,?,15.4*
Cc1ccc(O)c(CNc2cnc3ccccc3c2)c1,0.0%,64.0,nt,?,10.7
COc1ccccc1N1CCN(S(=O)(=O)c2ccc3nc(-c4ccccc4)[nH]c3c2)CC1,2.94µM*,59.7,-8.1,-25.4%,-6.6
Cc1ccc(CSc2c(C)cnc3c2c(=O)n(C)c(=O)n3C)cc1,nt,-8.1,nt,nt,nt
COc1ccc(-c2csc(NC(=O)Cc3ccccc3)n2)cc1OC,-11.6%,0.0,15.6,?,20.5
COc1ccc2c(C)c(CCC(=O)NCCc3ccc(Cl)cc3)c(=O)oc2c1,nt,-26.2,nt,nt,nt
COC(=O)c1ccc(NC(=O)CCN2CCN(Cc3ccccc3)CC2)cc1,-26.7%,-4.1,-4.3,13.1µM*,-2.7
CCc1cc(C(=O)OC)c(NC(=O)C2CC(=O)NN2Cc2ccccc2)s1 (stereo not given),?,31.0,-14.1,-1.6%,-4.7
Cc1[nH]c2ccccc2c1C(=O)C(=O)NCCOc1ccccc1,52.0%,-8.3,17.1,?,25.2
Cc1ccc(C(=O)NCC(c2ccco2)N2CCc3ccccc32)cc1C (stereo not given),?,31.2,nt,9.28µM*,nt
S=C(NCCCn1ccnc1)Nc1cccc(Cl)c1,34.0%,-4.0,-22.6,?,-0.8
CN1CCN(S(=O)(=O)c2ccc(Nc3cccc(Cl)c3)c([N+](=O)[O-])c2)CC1,?,0.0,nt,?,nt
CC(=O)Nc1cccc(C(=O)N(CCc2ccccc2)Cc2ccccc2)c1,?,16.0,22.8,23.9%,28.5*
Cc1ccccc1NC1c2ccccc2C(=O)N1Cc1ccco1 (stereo not given),8.28µM*,69.0,-6.2,nt,-2.9
COc1ccccc1OCCCOc1c(C)cc(C)cc1Br,?,-9.8,19.0,?,9.6
CC1CCCCC1NS(=O)(=O)c1ccc(S(=O)(=O)N2CCN(CCC#N)CC2)cc1 (stereo not given),-23.9%,6.1,11.6,13.1µM*,5.6
NC(C(=O)O)c1nn[nH]n1 (stereo not given),nt,nt,7.4,nt,3.9
Cc1ccc(C(=O)NC2CCCCCCC2)c(Cl)c1,-33.4%,-79.2*,nt,167.4%,16.3*
COc1ccc(C(=O)NCC(=O)OCc2cccc(Br)c2)cc1,76.3%,-14.0,-16.9,11.8%,-1.2
CCn1ccc(C(=O)NC2CCCC2)n1,-13.2%,18.2,14.5,11.4%,1.6
O=C(Cn1cnc2ccc(Cl)cc2c1=O)NC1CCS(=O)(=O)C1 (stereo not given),39.4%,6.9,nt,1.2%,nt
CC(C)c1ccc(N(C(=O)c2snc(C(N)=O)c2N)C(C(=O)NCC2CCCO2)c2ccc(N(C)C)cc2)cc1 (stereo not given),9.7%,-85.8*,-3.5,?,-6.8
CCc1ccc(CCC(=O)Nc2nccs2)o1,nt,35.9,59.6*,31.3%,33.8*
CC1=NN(c2ccccc2)C(=O)/C1=C\c1cn(C)c2ccccc12,?,61.1,1.5,?,-3.9
CC(Oc1ccccc1)C(=O)Nc1nc2c(s1)C(=O)CC(C)(C)C2 (stereo not given),-17.9%,-8.6,-6.0,21.8%,-2.3
CCOC(=O)C1CCN(C(=O)c2cc(COc3ccc(F)cc3F)on2)CC1,21.0%,91.5,126.5*,36.0%,63.2*

# Screening data: PubChem BioAssay, National Center for Advancing Translational Sciences (NCATS)
